Most compounds without a hit are left out; they make up all but 3% or so of the library.
Tau fibril FP: tau fibrillization inhibition (FP). P10636. K18 P301L tau heparin fibrillization, Alexa594 FP, 6 h. Potency, µM (top dose mostly 57.7 µM), most hits filed as inhibitors. 0.39% of 280,000 active. AID 1468; note: nearly all actives have a fitted effect of over 55% in size
Target sequence (P10636 561-689 P618L limits assumed): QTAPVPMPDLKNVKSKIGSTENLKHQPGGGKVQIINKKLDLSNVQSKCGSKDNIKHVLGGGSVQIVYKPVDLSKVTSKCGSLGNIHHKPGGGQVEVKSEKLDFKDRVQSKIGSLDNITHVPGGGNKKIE
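K18 P301L tau (15 uM unlabeled/0.24 uM Alexa 594-labeled, final) + compound + heparin 20 uM final; 100 mM NaOAc pH 7; 6 hr 37 C; ThT 30 uM final added, 1 hr RT; FP ex 555/em 632 nm.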
Tau ThT inhib: tau fibrillization inhibition (ThT binding); P10636; recombinant tau K18 P301L, heparin-induced fibrillization, ThT fluorescence; Potency, µM (highest dose often 57.4 µM), hits mostly inhibitors; 2.1% of 270,000 active; AID 1460; note: nearly all actives have a fitted effect of over 55% in size
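K18 P301L tau (15 uM + 0.24 uM Alexa 594-tagged), heparin 20 uM, NaOAc pH 7, 6 h 37 C; ThT 30 uM, 1 h RT, ex 450/em 510 nm.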
Tau fluor counter: counter-screen for tau fibril formation inhibitors; tau K18 P301L (four-repeat tau fragment) Alexa594 fluorescence, heparin fibrillization; 0.93% of 280,000 active; Potency, µM (highest dose often 57.7 µM); note: nearly all actives have a fitted effect of over 55% in size
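Human K18 P301L tau (15 uM unlabeled plus 0.24 uM Alexa 594-labeled, final) in 100 mM sodium acetate pH 7 was mixed with compound and 20 uM heparin and incubated 6 hr at 37 C.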
TR SRC2 fluor cs: counter-screen for TRb-SRC2 inhibitors: fluorescence interference | TRb/SRC2 Texas Red total fluorescence interference | Potency, µM (highest dose often 106 µM) | 0.29% of 280,000 active; active = well fitted curve in either direction with a large enough effect; inconclusive = small, poorly fitted or top-dose-only effect
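Human TRb ligand-binding domain at 0.6 uM with 20 nM Texas Red SRC2 peptide in Tris buffer containing 1 uM T3 and 5% DMSO, incubated with compound 5 h at ambient temperature. Total fluorescence (555/632 nm) calculated as parallel + 2 × perpendicular.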
TRb SRC2 PPI: inhibitors of human thyroid hormone receptor beta-SRC2 interaction. 0.065% of 280,000 active. P10828. Potency, µM (top dose mostly 106 µM), actives largely listed as inhibitors. TRbeta-SRC2 peptide binding, fluorescence polarization; receptor liganded with 1 µM T3; note: nearly all actives have a fitted effect of over 50% in size
Target sequence (P10828 whole entry, looked up): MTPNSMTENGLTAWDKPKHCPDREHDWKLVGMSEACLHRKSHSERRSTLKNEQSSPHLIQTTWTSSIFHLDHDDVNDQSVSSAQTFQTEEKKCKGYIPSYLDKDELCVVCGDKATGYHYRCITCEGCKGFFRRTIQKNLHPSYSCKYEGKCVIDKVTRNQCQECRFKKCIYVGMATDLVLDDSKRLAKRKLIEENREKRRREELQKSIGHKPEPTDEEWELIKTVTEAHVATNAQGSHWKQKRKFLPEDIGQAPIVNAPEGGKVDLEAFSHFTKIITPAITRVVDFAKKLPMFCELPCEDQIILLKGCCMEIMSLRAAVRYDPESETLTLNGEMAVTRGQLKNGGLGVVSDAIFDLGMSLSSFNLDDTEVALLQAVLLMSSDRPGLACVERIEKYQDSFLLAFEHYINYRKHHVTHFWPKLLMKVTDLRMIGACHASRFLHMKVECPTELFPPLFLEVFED
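Each compound concentration gave % activity, normalized to unbound and bound Texas Red SRC2 controls, from polarization read after 5 hr ambient incubation with T3-loaded human TRb LBD.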
Hits are given with their value; . = inactive; ? = inconclusive; / = not tested or not shown; ! = not confirmed by another sample; [ ] = another dose, or the depositor's remark. Unless noted, calls come from the whole dose curve; as a rule, active = well fitted curve in the direction sought with a large enough effect; inconclusive = small, poorly fitted or top-dose-only effect, or another doubt; inactive = no such curve, though single readings can be large; an effect the other way counts as inactive or inconclusive.

SMILES	Tau fibril FP	Tau ThT inhib	Tau fluor counter	TR SRC2 fluor cs	TRb SRC2 PPI
CCC(C(=O)OCC(=O)Nc1ccc(C(N)=O)cc1)c1ccccc1 (stereo unspecified)	.	.	.	.	.
C/C(=N\OCc1nc2ccccc2c(=O)n1/N=C/c1cc([N+](=O)[O-])ccc1O)c1ccccc1	.	/	14µM[quencher]	.	.
Cc1cc(C)cc(NC(=O)CSCc2cc(=O)c3cc(Cl)ccc3[nH]2)c1	.	.	.	.	.
Cc1ccc(N2CCN(C(=O)NCc3noc4ccc(C)cc34)CC2)c(C)c1	.	?	.	.	.
Clc1ccc2c(c1)NC(c1ccncc1)=NC(c1cccs1)=N2	.	?	?	.	.
Cc1ccc(CCNC(=O)c2cccc(Nc3nc4ccccc4nc3-n3nc(C)cc3C)c2)cc1	?	.	.	.	.
COc1ccc(C(=O)N/N=C(\C)c2ccc3c(c2)C2C=CCC2C(c2ccccc2)N3)cc1 (stereo unspecified)	.	12.6µM	?	.	.
COC(=O)CCC(=O)OC1(C)C(=O)C=C2C=C(C3CC3)N(Cc3ccccc3)C=C2C1=O (stereo unspecified)	?	11µM!	.[11.6 µM]	.[11.2 µM]	.[11.2 µM]
CCOC(=O)c1c(Nc2ccc(Cl)cc2)sc(/C=C2\C=Nc3ccccc32)c1O	?	?	?	.	.
C[C@@H]1CC2C3CCC4=CC(=O)C=CC4(C)[C@@]3(F)[C@@H](O)CC2(C)[C@@]1(O)C(=O)CO (stereo partly specified)	.	.	.	.	.
Oc1ccccc1/C=N/NC(=S)NC1CC2CC1C1C=CCC21 (stereo unspecified)	.	.	13µM[quencher]	.	.
CN(C)/C=C1/C=C(c2ccccc2)OC1=O	?	40µM	.	.	.
C=CC[C@@H]1C=C[C@@H](O/N=C(/C)CCC(=O)OC[C@@H]2O[C@H](c3ccccc3)C=C[C@@H]2Oc2ccc(OC)cc2)[C@@H](CO)O1	.[11.6 µM]	?	.[11.6 µM]	.[11.2 µM]	.[11.2 µM]
CCOc1ccc(NC(=S)Nc2cccc3cnccc23)cc1	.	?	.	?	.
COc1ccc2nc(Nc3ccccc3)sc2c1	.	14µM	18µM[quencher]	.	.
O=C(COC(=O)c1ccccc1NS(=O)(=O)c1cccs1)NC1CCCCC1	.	.	.	112µM[quencher]	.
CCc1nnc(SCc2nc(-c3ccc(OC)cc3)oc2C)c2cc3sccc3n12	.	?	.	.	.
O=C1c2ccc(O)c(O)c2C(=O)c2c(O)ccc(O)c21	12.6µM	1.41µM	2.51µM[quencher]	44.7µM[fluorescent]	25.1µM
CCOC(=O)c1c(C)oc2c1C(=O)c1ccccc1C2=O	.	?	.	.	.
CCOC(=O)C1=C(COCCN)NC(C)=C(C(=O)OC)C1c1ccccc1Cl (stereo unspecified)	.	.	.	.	.
CCCCOP(=O)(c1ccc(N(C)C)cc1)C(Nc1ccccc1)c1ccccc1 (stereo unspecified)	.	.	.	.	.
O=C(Cc1ccccc1Nc1c(Cl)cccc1Cl)OCO/N=[N+](\[O-])N1CCCC1	/	/	/	.	.
C#CCCCO/N=C1/C[C@@H](O)[C@@H](O)[C@@H]2[C@@H]3C(=O)N([C@@H](C)c4ccccc4)C(=O)[C@H]3CC[C@@H]12	.[11.6 µM]	.[11.5 µM]	.[11.6 µM]	.[11.2 µM]	.[11.2 µM]
O=[N+]([O-])c1cccc(N2Cc3ccccc3C2)c1	?	15.8µM	?	.	.
COc1cc(/C=C2/SC(=O)NC2=O)ccc1Oc1ccc([N+](=O)[O-])cc1[N+](=O)[O-]	.	16µM	?	.	.
SMILES	Tau fibril FP	Tau ThT inhib	Tau fluor counter	TR SRC2 fluor cs	TRb SRC2 PPI
COc1ccc(Sc2ccc(/C=C3\C(=O)NN(c4ccccc4)C3=O)o2)cc1	?	10µM	?	.	.
COc1ccc(OC[C@@H](CO)OC)cc1	.[11.6 µM]	.[11.5 µM]	.[11.6 µM]	.[11.2 µM]	.[11.2 µM]
O=C(CCc1ccccc1)Nc1ncn[nH]1	.	.	.	.	.
COc1ccc(CC(=O)NCc2nc3cccnc3n2Cc2ccc(C)cc2)cc1	.	.	.	.	.
CCOC(=O)C1=C(C)NC2=C(C(=O)c3ccccc32)C1c1cccnc1 (stereo unspecified)	.	?	.	.	.
O=C(CNc1cccc(C(F)(F)F)c1)N/N=C/c1cn(-c2ccccc2)nc1-c1ccccc1	8.9µM	.	?	.	.
CSc1ccc(C2C(C#N)=C(N)Oc3c2ccc(=O)c2c(C)oc(C)c32)cc1 (stereo unspecified)	?	25µM	?	.	.
COc1ccc(C(=O)Nc2cc(-c3nc4ncccc4o3)ccc2C)cc1Br	.	.	.	.	.
N#CC1=C(N)N=C(SCc2cccc3ccccc23)C(C(N)=O)C12CCCCC2 (stereo unspecified)	.	20µM	?	.	.
O=C(N/N=C/c1ccc(-c2ccc(S(=O)(=O)Nc3ncccn3)cc2)o1)c1cc2ccccc2cc1O	?	14µM	?	16µM[quencher]	?
O=C(Nc1ccc(F)cc1F)c1ccc2c(O)c(S(=O)(=O)c3ccc(Cl)cc3)c(=O)[nH]c2c1	.	.	.	.	.
CN=c1scc(-c2cccs2)n1/N=C/c1ccc(O)c(O)c1O	?	12.6µM	20µM[quencher]	.	.
Cc1cc(C2=CC(C)(c3cc(C)oc3C)Nc3nc(C(F)(F)F)nn32)c(C)o1 (stereo unspecified)	?	28µM	.	.	.
COc1ccc(-c2nc(SCC(=O)Nc3ccc4c(c3)OCO4)c(-c3ccccc3)[nH]2)cc1	?	.	14.1µM[quencher]	.	.
Cc1cccc(NC(=O)Cn2c(=O)ccc3cc(S(=O)(=O)N4CCCC4)ccc32)c1C	.	.	.	.	.
Cc1oc2ncnc(N3CCCCC3)c2c1C(=O)N1CCN(c2ccc(Cl)cc2)CC1	.	.	.	.	.
CN(/N=C/c1ccc(O)cc1O)c1ncc(C(F)(F)F)cc1Cl	.	?	18µM[quencher]	.	.
Cc1cc([N+](=O)[O-])ccc1NC(=O)CSc1nccn1C	.	.	.	.	.
O=C(NCCc1ccccc1)c1cc(Sc2cccc(Cl)c2)nc2ccccc12	.	.	.	.	.
O=C1NN(c2ccccc2)C(=O)/C1=C\c1coc2ccc(O)cc2c1=O	.	14.1µM	?	.	.
O=C1NN(c2ccccc2)C(=O)/C1=C/c1coc2ccccc2c1=O	.	.	.	.	.
Cc1ccc(NC(=O)CCCn2c(=O)c3cccn3c3cccnc32)c(Cl)c1	.	.	.	.	.
COC(=O)C1=C(C(=O)OC)C(c2ccccc2O)c2sc(=O)[nH]c2S1 (stereo unspecified)	.	25µM	.	.	.
COc1cc(/C=N/n2c(-c3ccc4c(c3)NC(=O)CO4)csc2=Nc2cccc(C)c2)ccc1O	.	.	.	.	.
O=C(/C=C/c1ccc(-c2ccccc2[N+](=O)[O-])o1)c1ccco1	.	18µM	?	.	.
c1ccc(N2CCN(c3nc(NCc4ccco4)c4ccccc4n3)CC2)cc1	.	?	25.1µM[quencher]	.	.
O=C1Nc2ccc3sc4ccccc4c3c2C1=O	.	4.5µM	?	.	.
O=C(CCc1nnc2n(Cc3ccccc3Cl)c(=O)c3ccccc3n12)Nc1ccc(F)cc1	.	.	.	.	.
CC(N=Cc1ccccc1O)c1ccccc1 (stereo unspecified)	.	.	.	.	.
CSCC[C@H](NC(=O)[C@H](CCCNC(=N)N)NC(=O)[C@H](Cc1ccc(O)cc1)NC(=O)[C@@H]1CCCN1C(=O)CNC(=O)[C@H](CCC(=O)O)NC(=O)[C@H](CC(=O)O)NC(=O)[C@H](CCCCN)NC(=O)[C@H](CCCCN)NC(=O)[C@H](CCC(=O)O)NC(=O)[C@H](C)N)C(=O)N[C@@H](CCC(=O)O)C(=O)N[C@@H](Cc1cnc[nH]1)C(=O)N[C@@H](Cc1ccccc1)C(=O)N[C@@H](CCCNC(=N)N)C(=O)N[C@@H](Cc1c[nH]c2ccccc12)C(=O)NCC(=O)N[C@@H](CO)C(=O)N1CCC[C@H]1C(=O)N1CCC[C@H]1C(=O)N[C@@H](CCCCN)C(=O)N[C@@H](CC(=O)O)C(=O)O	/	/	/	.	.

Bioassay records: PubChem, National Center for Advancing Translational Sciences (NCATS)
